Experimental data reported in PubChem BioAssay (NCI).
This is part of a sample that, as a whole, favours compounds with a hit. Of some 83,000 tested, about 20% had one in any assay.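 Negative percent growth values reflect cell death: -40 means 40% of the cells present at the start died, and -100 means all died.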 Values without a mark were called inactive. Active and inactive are the calls of the source. How the source made its calls: active means growth percent below 10; inactive means the rest.

Assays:
Assay in all cases: NCI-60 one-dose screen, 48 h (100 = growth as untreated, 0 = no growth, -100 = all killed)
Details in all cases: 10 µM
NCI-H23 lung = test system: NCI-H23 lung
NCI-H226 lung = test system: NCI-H226 lung
HOP-62 NSCLC = test system: HOP-62 NSCLC
NCI-H460 lung = test system: NCI-H460 lung
HOP-92 NSCLC = test system: HOP-92 NSCLC
NCI-H522 lung = test system: NCI-H522 lung
A549/ATCC NSCLC = test system: A549/ATCC NSCLC
786-0 renal = test system: 786-0 renal
COLO 205 colon = test system: COLO 205 colon
DU-145 prostate = test system: DU-145 prostate
K-562 leukemia = test system: K-562 leukemia
MALME-3M melanoma = test system: MALME-3M melanoma
MDA-MB-231 breast = test system: MDA-MB-231 breast
RXF 393 renal = test system: RXF 393 renal
SF-268 CNS = test system: SF-268 CNS
SF-295 CNS = test system: SF-295 CNS
SF-539 CNS = test system: SF-539 CNS
UACC-257 melanoma = test system: UACC-257 melanoma
M14 melanoma = test system: M14 melanoma

Structure (SMILES) | growth (NCI-H23 lung) | growth (NCI-H226 lung) | growth (HOP-62 NSCLC) | growth (NCI-H460 lung) | growth (HOP-92 NSCLC) | growth (NCI-H522 lung) | growth (A549/ATCC NSCLC) | growth (786-0 renal) | growth (COLO 205 colon) | growth (DU-145 prostate) | growth (K-562 leukemia) | growth (MALME-3M melanoma) | growth (MDA-MB-231 breast) | growth (RXF 393 renal) | growth (SF-268 CNS) | growth (SF-295 CNS) | growth (SF-539 CNS) | growth (UACC-257 melanoma) | growth (M14 melanoma)
CCOC(=O)c1cc(C(=O)c2cc(OC)c(OC)c(OC)c2)n2ccc(-c3cc[n+](CC(=O)c4cc(OC)c(OC)c(OC)c4)cc3)cc12 | 63.6% | 90.8% | 94.8% | -10.3% (active) | 46.2% | -21.5% (active) | 31.3% | -82.3% (active) | 43.7% | 44.8% | -44.5% (active) | 63.1% | -22.8% (active) | 65.7% | -14.5% (active) | 94.3% | 30.4% | 92.5% | 54.5%
COc1cc(-c2nn(-c3cccc(NC(=O)CCN4CCN(Cc5ccccc5)CC4)c3)cc2-c2ccncc2)ccc1Cl | 20.8% | 54% | 24% | 1.48% (active) | -0.56% (active) | -31.4% (active) | 11.6% | -59.9% (active) | -50.9% (active) | 7.55% (active) | -43.1% (active) | -60.7% (active) | -14.7% (active) | -50.6% (active) | 19.1% | -46.5% (active) | -74.3% (active) | -58.2% (active) | -61.3% (active)
COc1cccc(-c2nc3sccn3c2-c2cccc(S(C)(=O)=O)c2)c1 | 85.4% | 90.1% | 105% | 106% | 87.3% | 102% | 102% | 100% | 114% | 110% | 95.5% | 129% | 93.4% | 84.1% | 100% | 94.4% | 94.3% | 115% | 119%
CCOC(=O)C1=CSC2=NC3=C(CCC/C3=C\c3cc(OC)c(OC)c(OC)c3)C(c3cc(OC)c(OC)c(OC)c3)N12 (stereo not given) | 52.3% | 67.5% | 74.5% | 23.3% | 84.8% | 95.4% | 65.1% | 91.3% | 52.7% | 8.85% (active) | 38.7% | 74.6% | 74.2% | 32.7% | 33.3% | 55.8% | 49.9% | 58.1% | 16.9%
OCC1OC2C(NC(=S)N2c2ccccc2)C(O)C1O (stereo not given) | 102% | 95.5% | 101% | 105% | 90.5% | 104% | 93.9% | 110% | 105% | 107% | 108% | 131% | 99.8% | 108% | 96.8% | 99.8% | 102% | 102% | 120%
C=CCN(CC=C)C(=O)[C@H](CC)[C@@H]1CC[C@@H](C)[C@@H]([C@H](C)[C@@H](O)[C@@H](C)C(=O)[C@H](CC)C2O[C@]3(C=C[C@@H](O)[C@]4(CC[C@@](C)([C@H]5CC[C@](O)(CC)[C@H](C)O5)O4)O3)[C@H](C)C[C@@H]2C)O1 (stereo not given in full) | 6.23% (active) | -0.687% (active) | 12% | 3.23% (active) | -23.9% (active) | -2.7% (active) | 11.5% | 20% | -62.4% (active) | 53.7% | 14.3% | -22.4% (active) | -36.3% (active) | -1.56% (active) | 41.7% | -16% (active) | 29.1% | 7.88% (active) | 17.9%
Nc1ccn(Cc2nnc(CCC(=O)c3nc4ccccc4[nH]3)o2)c(=O)n1 | 74.5% | 73.7% | 82% | 34.6% | 66.1% | 84.2% | 63.8% | 97.2% | 103% | 98.4% | 79.8% | 90.9% | 87.3% | 98.5% | 95.8% | 79.8% | 86.8% | 101% | 89.8%
Cc1ccc(S(=O)(=O)N(C)CCCCCC(=O)O)cc1 | 99.1% | 99.7% | 92.3% | 107% | 110% | 90% | 95% | 95.3% | 107% | 102% | 104% | 98.5% | 110% | 103% | 99% | 92.7% | 97.9% | 98.2% | 95.1%
O=S(=O)(O)c1ccc(Cl)cc1 | 96% | 97.3% | 95.2% | 103% | 117% | 94.6% | 97% | 111% | 109% | 101% | 99.7% | 98.2% | 107% | 123% | 95.1% | 109% | 102% | 99.2% | 99.7%
Cc1ccc2nc(Cl)c(-c3nc4ccccc4o3)cc2c1 | 77.6% | 90.7% | 92.7% | 106% | 83% | 90.3% | 99.6% | 99.5% | 89.5% | 103% | 80.7% | 86.9% | 91.4% | 102% | 87.9% | 105% | 99.2% | 108% | 106%
